Only some compounds are listed: those with a hit (about 7.5% of all), similar ones and a draw of the others.
VP16 counter: inhibits Gal4-VP16 luciferase reporter, ROR gamma counter-screen; Drosophila S2 Gal4-VP16 UAS-luciferase, luminescence, 20 h; Potency, µM (titrated, usually from 53.6 µM), most hits filed as inhibitors; actives 3.5% (n = 310,000); AID 2546;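 further: Gal4-VP16 expression switched on by copper sulfate through the metallothionein promoter; nearly all actives have a fitted effect of over 50% in size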
RORg inh: inhibitors of mouse ROR gamma transcriptional activity; AID 2551; P51450; Drosophila S2 Gal4-RORgamma UAS-luciferase reporter, 20 h; Potency, µM (titrated, usually from 53.6 µM), actives largely listed as inhibitors; actives 5.4% (n = 310,000); further: nearly all actives have a fitted effect of over 60% in size
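Schneider cells (Drosophila), stable Gal4 DBD–ROR gamma + UAS-luc; 1 hr cmpd preincubation; Cu2+ induction 700 uM final; 20 hr ambient; luminescence.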
TSHR antag: blocks TSH signaling through the human TSH receptor | TSHR-expressing cells, TSH-stimulated cAMP HTRF, 2 h; stronger effect = lower value | P16473 | activity change, negative = inhibition, % at 11.5 µM | actives 0.2% (n = 330,000);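 active means activity change below a set negative limit, meaning inhibition stronger than a set level, cut at about -70% in these data; inconclusive means activity change between two set negative limits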
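Read-out is FRET at 665 nm (cryptate excitation 337 nm) from a cryptate-tagged anti-cAMP antibody, competed by cell cAMP against cAMP-d2. Compounds are tested on freshly harvested TSHR cells challenged with 4nM TSH (EC80) for 2 hours at 37 deg C.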
ELG1 DNA repair: ELG1-dependent DNA repair inhibition; Potency, µM (titrated, usually from 46.1 µM), most hits filed as inhibitors; actives 2.3% (n = 330,000); HEK293T ELG1-luciferase reporter, luminescence, 16 h; DNA damage induced by 5-fluorouridine; further: nearly all actives have a fitted effect of over 55% in size
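Luminescence from the luciferase reporter, measured 30 min after ONE-Glo reagent at room temperature, was the read-out. Beforehand, 2,000 cells per well were exposed for 16 hr at 37 °C to 5-fluorouridine together with compound or vehicle.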
B2AR arrestin: recruits beta-arrestin to the human beta2-adrenergic receptor. beta-arrestin recruitment to beta2AR, cell-based reporter. P07550. Potency, µM (series often up to 46.1 µM), hits mostly activators. actives 0.02% (n = 330,000); further: nearly all actives have a fitted effect of over 65% in size
Target sequence (P07550 whole entry, looked up): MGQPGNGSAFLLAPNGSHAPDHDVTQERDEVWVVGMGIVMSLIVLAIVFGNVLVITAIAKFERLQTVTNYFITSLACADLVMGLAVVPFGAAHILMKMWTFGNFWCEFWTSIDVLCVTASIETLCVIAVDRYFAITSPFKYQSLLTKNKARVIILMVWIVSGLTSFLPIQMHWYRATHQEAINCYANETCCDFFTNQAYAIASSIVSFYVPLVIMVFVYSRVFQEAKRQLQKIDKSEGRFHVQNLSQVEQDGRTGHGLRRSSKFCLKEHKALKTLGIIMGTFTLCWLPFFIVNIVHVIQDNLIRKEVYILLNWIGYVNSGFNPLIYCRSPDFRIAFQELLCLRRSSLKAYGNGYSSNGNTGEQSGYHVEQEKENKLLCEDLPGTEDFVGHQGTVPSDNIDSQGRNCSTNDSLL
Each line names hits and unclear results; the compound was inactive in the other large screens. Unless noted, the call rests on the fitted dose curve; in most records, active means well fitted curve in the direction sought with a large enough effect; inconclusive means small, poorly fitted or top-dose-only effect, or another doubt; inactive means no such curve, though single readings can be large; an effect the other way counts as inactive or inconclusive.

CC1CCN(S(=O)(=O)c2cccc(C(=O)Nc3nccs3)c2)CC1	VP16 counter inconclusive, RORg inh 11µM, ELG1 DNA repair inconclusive
Cc1ccc2c(c1)nnn2C1CCN(S(=O)(=O)c2ccc3ccccc3c2)CC1	RORg inh inconclusive, ELG1 DNA repair inconclusive
COC(=O)N/N=C/c1c[nH]c2ccccc12	none
Cc1ccc2nc(NNC(=O)c3ccc(S(=O)(=O)N4CCc5ccccc5C4)cc3)sc2c1	ELG1 DNA repair inconclusive
NNc1nc(-c2ccccc2)cc(-c2ccccc2)n1	RORg inh 4.47µM, ELG1 DNA repair inconclusive
O=C(c1cc(=O)[nH]c2ccccc12)N1CCN(S(=O)(=O)c2ccc(Cl)cc2)CC1	ELG1 DNA repair 23µM (no result: VP16 counter, RORg inh)
CC(=O)N1C2(C=CC1(C)C(=O)NCc1cc(F)cc(C(F)(F)F)c1)CCCCC2 (centres undefined)	RORg inh inconclusive (no result: TSHR antag, ELG1 DNA repair, B2AR arrestin)
Cc1nc(C)c(C(=O)N/N=C/c2cn(C)c3ccccc23)s1	VP16 counter inconclusive, RORg inh 11.2µM, ELG1 DNA repair inconclusive
COc1cc(/C=C/[N+](=O)[O-])ccc1OC(=O)/C=C/c1ccc(F)cc1	VP16 counter inconclusive
CC[C@H]1c2[nH]c3ccccc3c2C[C@H]2C(=O)N(c3ccc(F)cc3)C(=O)N21	ELG1 DNA repair 7.3µM (no result: VP16 counter, RORg inh)
CCc1ccc(-n2cc(-c3ccc([N+](=O)[O-])cc3)[nH]c2=S)cc1	VP16 counter inconclusive, RORg inh 11µM
Cc1csc(NC(=O)C2CCN(S(=O)(=O)c3cccs3)CC2)n1	RORg inh inconclusive, ELG1 DNA repair inconclusive
CCCc1nc(NCC2CCCO2)c2nnn(Cc3ccccc3)c2n1 (centres undefined)	RORg inh inconclusive, ELG1 DNA repair 25.9µM
CCCNc1nc(C#N)nc(Nc2ccccc2)n1	none (no result: RORg inh, TSHR antag, ELG1 DNA repair, B2AR arrestin)
CC(C)C[C@@H](CC(=O)N[C@@H](CCC(=O)O)CC(=O)O)NC(=O)[C@@H]1CNCC[C@H]1NC(=O)C[C@H](CCCN)NC(=O)C[C@H](Cc1ccccc1)NC(=O)[C@@H]1CCCC[C@H]1N	none (no result: TSHR antag, ELG1 DNA repair, B2AR arrestin)
CCOc1ccc(/C=C/C(=O)Nc2cccc(C(C)=O)c2)cc1	VP16 counter 4.5µM, RORg inh 1.1µM, ELG1 DNA repair inconclusive
Cc1ccc(S(=O)(=O)CCC(=O)OCC(=O)c2c(N)n(CC(C)C)c(=O)n(C)c2=O)cc1	RORg inh inconclusive
CCCn1nnc(NC(=O)c2ccc(Br)cc2)n1	ELG1 DNA repair inconclusive
CCc1ccccc1NC(=S)N1CCN(c2ccccc2F)CC1	VP16 counter inconclusive, RORg inh 7.1µM
COC(OC)[C@@H](C)[C@H](OC)[C@@H](C)[C@H](OC)c1ccccc1	none (no result: TSHR antag, ELG1 DNA repair, B2AR arrestin)
CN(C)c1ccnc2sc(C(=O)NCc3ccccc3)c(N)c12	RORg inh inconclusive, ELG1 DNA repair inconclusive
Cc1cc(CNC(=O)[C@H](C)[C@H]2C[C@]2(C)[C@H](NC(=O)OCc2ccccc2)c2ccccc2)nn1C	none (no result: TSHR antag, ELG1 DNA repair, B2AR arrestin)
C#CCn1cc(/C=N/Nc2nc3ccccc3[nH]2)c2ccccc21	VP16 counter inconclusive, RORg inh 16µM, ELG1 DNA repair inconclusive
CCN(CC)c1ccc(/C=C(\C#N)c2ccccn2)cc1	VP16 counter 7.1µM, RORg inh 6.3µM, TSHR antag inconclusive, ELG1 DNA repair inconclusive
CCOCCCNC(=O)C(c1ccc(OC)cc1)N(Cc1ccc2c(c1)OCO2)C(=O)c1ccccc1O (centres undefined)	none
Cn1cnnc1-c1cccc(NC(=O)c2cc(F)c(F)cc2Cl)c1	none
COc1cc(-c2nnc(SCc3cc(=O)oc4cc(C)ccc34)o2)cc(OC)c1OC	ELG1 DNA repair 12µM
Cc1ccc(C2Oc3ccccc3C3=C2C(c2cccs2)n2ncnc2N3)cc1 (centres undefined)	VP16 counter inconclusive, RORg inh 11µM
CCCCCC(=O)Nc1nc(C)c(-c2csc(Nc3ccc(Cl)cc3)n2)s1	ELG1 DNA repair inconclusive
COc1ccc(-n2cccc2/C=C/[N+](=O)[O-])cc1	VP16 counter inconclusive, RORg inh 10µM, ELG1 DNA repair 23µM
N=C1S/C(=C\c2ccc(-c3cccc(Cl)c3)o2)C(=O)N1c1nccs1	RORg inh 0.141µM, ELG1 DNA repair inconclusive
C=CCn1c(NC(=O)c2ccc(C)cc2)nc2ccccc21	VP16 counter 0.79µM, RORg inh 0.4µM, ELG1 DNA repair inconclusive
CC(C)(C)c1cc[n+](C2=C([O-])c3ccccc3C(=O)/C2=N\S(=O)(=O)c2cccs2)cc1	VP16 counter 8.9µM, RORg inh 11µM, ELG1 DNA repair 2.9µM
CC(=O)N1CC[C@@H]2CC(=O)CC[C@@H]21	none (no result: TSHR antag, ELG1 DNA repair, B2AR arrestin)
Cc1noc(NS(=O)(=O)c2cccc3c(N(C)C)cccc23)c1C	none (no result: TSHR antag, ELG1 DNA repair, B2AR arrestin)
C#CCOCCOCCOCCNc1nc(N2CCN(C(=O)CCCCCCCCCCNC(=O)[C@H](CCCCN)n3cc(C)nn3)CC2)nc(N2CCN(C(=O)CCCCCCCCCCNC(=O)[C@@H]([C@H](C)O)n3cc(C)nn3)CC2)n1	ELG1 DNA repair 14µM (no result: VP16 counter, RORg inh)
Cc1ccc(Cl)c(N/C=C/C(=O)c2ccccc2)c1	VP16 counter inconclusive, ELG1 DNA repair inconclusive
O=C(CSc1nnc(-c2ccccc2F)n1C1CCCCC1)Nc1cc(C(=O)O)ccc1Cl	none (no result: VP16 counter, RORg inh)
CC(C)CNC(=O)c1nn(Cc2ccccc2)c(=O)c2ccccc12	none
CC12CC3CC(C)(C1)CC(C(=O)NCc1ccncc1)(C3)C2	none
CC(C)n1cc(/C=N/Nc2ccc(C(=O)O)cc2)c2ccccc21	VP16 counter 0.316µM, RORg inh 0.0316µM, ELG1 DNA repair inconclusive
COCCNC(=O)C(=O)NCCN1CCNCC1	none
COc1ccc(CCNC(=O)c2c(-c3ccccc3)noc2C)cc1OC	none
CCN(CC)C[C@@H]1CCCCN1CC(=O)N1c2ccccc2C(=O)Nc2cccnc21	none (no result: TSHR antag, ELG1 DNA repair, B2AR arrestin)
Cc1ccccc1NC(=O)CCN1CCN(C)CC1	RORg inh 10µM
CCNC(=S)N(CCc1c(C)[nH]c2ccc(C)cc12)Cc1cc(OC)c(OC)c(OC)c1	RORg inh inconclusive, ELG1 DNA repair inconclusive
CCSc1nnc(NC(=O)[C@@H](NC(=O)c2cccc(C)c2)C(C)C)s1	none
CCCn1c(NC(=O)c2ccccc2)nc2ccccc21	VP16 counter 1.8µM, RORg inh 0.79µM
CCCn1nnnc1NCc1cc(Br)ccc1OC	VP16 counter inconclusive
C/C(Cl)=C\Cn1c(O)c(N=NC(N)=S)c2ccccc21	VP16 counter 5.01µM, RORg inh 3.55µM, B2AR arrestin inconclusive
COc1ccc(C(=O)NC(=S)NNC(=O)Cc2cccs2)cc1	VP16 counter inconclusive, RORg inh 6.3µM
COC(=O)c1ccc(CNC(=O)c2ccc(S(=O)(=O)N(C)c3ccccc3OC)cc2)cc1	ELG1 DNA repair inconclusive (no result: VP16 counter, RORg inh)
COc1ccc(C(CNC(=O)c2ccc(NS(=O)(=O)c3ccc(F)c(C)c3)cc2)N2CCOCC2)cc1 (centres undefined)	none (no result: VP16 counter, RORg inh)
COC(=O)c1ccccc1N(C)S(=O)(=O)c1cc2c3c(c1)CCC(=O)N3CCC2	none (no result: VP16 counter, RORg inh)
COc1ccc(C(=O)c2c(N)sc3c2CCN(C(=O)OC(C)(C)C)C3)cc1	ELG1 DNA repair 23µM
Nc1nc2ccccc2n1C(=O)c1ccc(F)cc1	VP16 counter 11.2µM, RORg inh 2.24µM, ELG1 DNA repair inconclusive
COc1cccc2cc(-c3n[nH]c(=S)n3C)oc12	RORg inh 3.55µM
Cc1ccc(NC(=S)N/N=C/c2cccn2Cc2ccccc2F)cc1	VP16 counter 1.12µM, RORg inh 0.355µM

Compound activity: PubChem BioAssay, National Center for Advancing Translational Sciences (NCATS)
